How the values were obtained:
[1] = molecular target: T1, Aspartate--tRNA(Asp/Asn) ligase (Mycobacterium tuberculosis (strain ATCC 25618 / H37Rv)) (UniProt P9WFW3); assay: Assay for Asp RNA synthetase-1 from Mycobacterium tuberculosis; format: functional; set-up: scale not given: direction of the effect not stated beside the values; conditions: 30 µM; note: in the data most compounds retested in dose-response had high values
T1 sequence (whole entry): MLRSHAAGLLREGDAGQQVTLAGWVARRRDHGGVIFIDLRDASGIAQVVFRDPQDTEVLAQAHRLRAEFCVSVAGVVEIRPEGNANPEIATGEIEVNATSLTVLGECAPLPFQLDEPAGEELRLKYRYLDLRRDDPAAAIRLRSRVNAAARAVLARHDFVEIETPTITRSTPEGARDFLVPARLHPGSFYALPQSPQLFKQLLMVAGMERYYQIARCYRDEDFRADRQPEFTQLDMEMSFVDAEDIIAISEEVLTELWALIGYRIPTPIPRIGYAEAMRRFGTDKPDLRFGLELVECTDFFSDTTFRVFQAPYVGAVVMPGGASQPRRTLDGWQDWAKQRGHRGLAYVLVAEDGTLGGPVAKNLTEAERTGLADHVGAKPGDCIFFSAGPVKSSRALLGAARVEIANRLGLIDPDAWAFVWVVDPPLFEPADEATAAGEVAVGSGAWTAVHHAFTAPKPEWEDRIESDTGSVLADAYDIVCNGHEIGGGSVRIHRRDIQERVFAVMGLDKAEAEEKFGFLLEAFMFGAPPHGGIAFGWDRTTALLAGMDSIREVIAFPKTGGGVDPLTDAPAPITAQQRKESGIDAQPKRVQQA

[2] = molecular target: Shiga toxin 2 (Escherichia coli O157:H7) (UniProt P09385+P09386); assay: E. coli 0.157:H7 Shiga Toxin SOP - stx2 screening assay; format: functional; set-up: scale not given: direction of the effect not stated beside the values; conditions: 30 µM

Structure (SMILES)	Percent Effect [1]	Percent Effect [2]
Cc1nc(NC2CCCC2)cc(C2CCN2C(=O)c2ccccc2)n1 (stereo unspecified)	-4.99%	-18.1%
Cc1cc(-c2nnn(CCNS(C)(=O)=O)n2)ccc1F	-2.07%	-10.6%
Cc1nc(CN2CCOC(c3nc(C(C)C)n[nH]3)C2)oc1C (stereo unspecified)	0.999%	-9.33%
COc1ccc(Cl)cc1NCC(=O)NCCNc1cnccn1	-0.88%	25.1%
COc1ccccc1CC(=O)NCCCN1CCCC1C(=O)N(C)C (stereo unspecified)	5.61%	-5.75%
COCC(=O)N1CCC(c2noc3nc(C)cc(C(F)(F)F)c23)CC1	3.71%	-10.9%
O=C(NCC1CCN(C(=O)c2ccoc2)CC1)c1ccccc1Br	-6.27%	3.64%
Cc1nc2ccccc2nc1CN1CCCC1c1c(C)nn(C)c1C (stereo unspecified)	-5.6%	-18.4%
O=C(NCc1cccnc1)C1=NN(c2ccccc2)C(=O)CN1	14.8%	-1.16%
Cc1noc(C)c1CN1CCN(Cc2ccncc2)c2ncccc2C1	-2.02%	8.32%
CC(C)(C)c1nnc(CN2CCCC(Cn3cncn3)C2)o1 (stereo unspecified)	0.322%	13%
COCCCn1c(CN2CCCC(O)C2)cnc1S(=O)(=O)C1CCCC1 (stereo unspecified)	4.61%	-11.3%
O=C(CCc1ccc(O)cc1)N1CCC(Cc2ccc(CO)cc2)C1 (stereo unspecified)	-0.39%	-14.8%
Cc1cccc(OCCC(=O)N2CCCN(C(N)=O)CC2)c1C	0.542%	7.91%
O=C1[C@@H]2CCN(Cc3ccoc3)C[C@@H]2OCCN1Cc1cccnc1	-0.368%	-11.5%
CCOc1ccc(Cl)c(C(=O)N2CCN(CCO)CC2)n1	0.455%	15.7%
CN(C)S(=O)(=O)N1CCC[C@]2(C[C@@H](Oc3ccccn3)CO2)C1	3.16%	-10.1%
CCc1nccc(CN2CCCC(c3nn(C)c(=O)n3CC)C2)n1 (stereo unspecified)	1.68%	10.8%
CC(C)N1CCC(Cc2cncc(-c3ccccc3C(=O)O)n2)CC1	1.34%	6.75%
Cc1ccc(OC2(C(=O)O)CCN(C(=O)c3nc(C)oc3C)CC2)cn1	-2.19%	0.158%
Cc1nc(CN2CCCN(C(=O)c3ccccn3)CC2)oc1C	-0.692%	25.9%
CC(C)NC(=O)C1CN(C(N)=O)Cc2ccnn2C1 (stereo unspecified)	-3.46%	-5.82%
CC(C)CN(Cc1nc2c(cnn2C)c(=O)[nH]1)C(C)C	-2.77%	0.929%
CC(C)NC(=O)c1ccc2c(c1)nc1n2CCN(c2ccccc2)C1	0.0581%	-15.6%
Cn1cc(CCNC(=O)CCc2ccc3c(c2)OCO3)cn1	1.25%	21.4%
CC(C)(C)c1cnc(CN2CCC(c3ccnn3CCO)CC2)o1	-2.6%	-1.72%
Cc1nc(C)c(C(=O)OCCNc2ncccc2C#N)s1	1.71%	-15.1%
CN(C)[C@@H]1CN(Cc2ccco2)C[C@@H]2CCCO[C@@H]21	-2%	6.7%

Reference: ChEMBL document CHEMBL3988442, “University of Dundee, Small-Polar-MMV Screening Library” (2021)
